{"source": "PubChem BioAssay AID588852", "about": "(The Scripps Research Institute Molecular Screening Center, 2011)", "note": "Hit rate of the full screen: of about 360,000 compounds, about 4,600 (1.3%) were called active. The full list was thinned out, with actives kept by preference. Unmarked numbers belong to inactive results.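 The calls were made as follows: active = percent inhibition above its own plate's cutoff, namely the mean of that plate's compound wells plus 3 SD; inactive = the rest.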"}
{"target": "Muscarinic acetylcholine receptor M1 (Homo sapiens) (UniProt P11229)", "sequence (P11229 whole entry, looked up)": "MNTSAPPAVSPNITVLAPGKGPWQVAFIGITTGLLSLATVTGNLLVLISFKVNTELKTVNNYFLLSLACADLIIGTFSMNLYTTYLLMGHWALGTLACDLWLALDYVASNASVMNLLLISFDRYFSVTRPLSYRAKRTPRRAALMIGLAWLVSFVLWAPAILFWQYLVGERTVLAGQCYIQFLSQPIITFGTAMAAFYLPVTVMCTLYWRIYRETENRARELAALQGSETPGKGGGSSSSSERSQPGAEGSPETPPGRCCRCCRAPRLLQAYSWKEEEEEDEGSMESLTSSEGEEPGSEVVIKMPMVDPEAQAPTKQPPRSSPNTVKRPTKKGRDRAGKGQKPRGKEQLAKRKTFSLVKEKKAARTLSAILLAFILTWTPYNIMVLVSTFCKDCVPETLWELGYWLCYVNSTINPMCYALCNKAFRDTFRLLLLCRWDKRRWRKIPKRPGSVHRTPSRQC", "test": "CHRM1 blockers of acetylcholine calcium response – CHO-K1 cells, Fluo-8 calcium fluorescence, 1536-well, primary screen (AID 588852);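 also: peak over basal fluorescence ratio during 140 s after agonist addition; 0% = ACh EC80 plus DMSO and 100% = DMSO alone without agonist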", "conditions": "CHO-K1 hM1, Fluo-8 calcium fluorescence, ACh EC80 antagonist; at 3 µM; hits give high values"}
{"compound": "COc1ccc(CN(CC(=O)NC2CCCC2)C(=O)CCC(=O)Nc2cc(C)on2)cc1", "inhibition": "-0.71%"}
{"compound": "Cc1cn([C@H]2C[C@H](O)[C@@H](/C=C/C(=O)NCCCc3ccccc3)O2)c(=O)[nH]c1=O", "inhibition": "-25.2%"}
{"compound": "CC(=O)c1c(C)[nH]c(C(=O)COC(=O)c2cccs2)c1C", "inhibition": "10.1%"}
{"compound": "CN(C)CCOc1cccc(Br)c1", "inhibition": "17.3%"}
{"compound": "C[C@@H]1CN([C@@H](C)CO)C(=O)CCCn2nncc2CO[C@H]1CN(C)Cc1ccc(C(F)(F)F)cc1", "inhibition": "-8.15%"}
{"compound": "COc1ccc(-c2cc(C(=O)N(C)CC(=O)Nc3ccccc3Cl)c3ccccc3n2)cc1OC", "inhibition": "21% (active)"}
{"compound": "COc1ccc(S(=O)(=O)NC(C)C(=O)N2CCCCCC2)cc1", "note": "(centres undefined)", "inhibition": "-12.2%"}
{"compound": "O=C(/C=C(O)/C=C/c1ccc(O)cc1)/C=C/c1ccc(O)cc1", "inhibition": "33.7% (active)"}
{"compound": "CC1=C(C(=O)N(C(C)C)C(C)C)CC(CC(=O)NCCCCc2ccccc2)C(=O)N1CCC1=CCCCC1", "note": "(centres undefined)", "inhibition": "-20.5%"}
{"compound": "CCc1cc2c(N3CCN(c4nnc(CC)s4)CC3)ncnc2s1", "inhibition": "6.82%"}
{"compound": "Cc1cc2c(cc1C)N(C(=O)CN1C(=O)c3ccccc3C1=O)C(C)(C)c1ssc(=S)c1-2", "inhibition": "9.39%"}
{"compound": "COc1ccccc1N1CCN(CC(=O)Nc2ccnn2C2CCCC2)CC1", "inhibition": "-12.8%"}
{"compound": "CCC1Sc2ccc(S(=O)(=O)CCC(=O)NCc3cccs3)cc2NC1=O", "note": "(centres undefined)", "inhibition": "-5.05%"}
{"compound": "COc1cc(C(=S)NC2CCCCC2)ccc1O", "inhibition": "99.6% (active)"}
{"compound": "CC1(C)Cc2c(cnn2-c2cccc(F)c2)C(NC(=O)c2cc[n+]([O-])cc2)C1", "note": "(centres undefined)", "inhibition": "9.23%"}
{"compound": "CC(C(=O)Nc1ccc(S(=O)(=O)N2CCCC2)cc1)N(C)Cc1ccc(F)cc1", "note": "(centres undefined)", "inhibition": "53.5% (active)"}
{"compound": "Cc1ccc(CN(C)C[C@@H]2OCc3cnnn3CCCC(=O)N([C@@H](C)CO)C[C@H]2C)cc1", "inhibition": "-6.67%"}
{"compound": "CC1(C(=O)NS(=O)(=O)c2ccccc2)CCN1C(=O)Cc1ccc(-c2ccccc2)cc1", "note": "(centres undefined)", "inhibition": "-13%"}
{"compound": "CCNC(=S)N(CCN(CC)CC)Cc1cc2cc3c(cc2[nH]c1=O)OCO3", "inhibition": "-13.5%"}
{"compound": "COc1cccc(-c2cnc3c(NC(C)=O)cc(-c4cc(F)ccc4OC)cn23)c1", "inhibition": "13.1%"}
{"compound": "Cc1ccc(C)c(N2CCN(C(=O)CCCCCn3c(=S)[nH]c4ccc(N5CCOCC5)cc4c3=O)CC2)c1", "inhibition": "39.5% (active)"}
{"compound": "COc1ccc(-n2c(=O)[nH]c3cc(C(=O)NCCc4ccc(OC)c(OC)c4)ccc3c2=O)c(OC)c1", "inhibition": "-8.11%"}
{"compound": "O=S1(=O)CC(N2CCN(c3ccccn3)CC2)CN1Cc1ccc(F)cc1", "note": "(centres undefined)", "inhibition": "-1.35%"}
{"compound": "Cc1ccc(S(=O)(=O)N2CC[C@H]3[C@@H](C2)C(=O)C[C@@H](c2ccccc2)N3S(=O)(=O)c2ccc(C)cc2)cc1", "inhibition": "-2.99%"}
{"compound": "CCn1cc(-c2cc(C(=O)O)on2)c(C)n1", "inhibition": "-5.04%"}
{"compound": "CSc1nc(C)nc(C2CC2)c1C#N", "inhibition": "-5.81%"}
{"compound": "COc1ccc(CN2C3CCCC2CC(NC(=O)c2cccc(F)c2)C3)cc1", "note": "(centres undefined)", "inhibition": "32.6% (active)"}
{"compound": "CN(Cc1ccccc1)C(=O)c1ccc(COc2ccccc2)cc1", "inhibition": "-0.5%"}
{"compound": "Cc1nc2c(OCc3ccc(Cl)cc3)cccn2c1N(C)Cc1cccs1", "inhibition": "38.4% (active)"}
{"compound": "CSc1ccc(CN2C(=O)NC3(CCCCCC3)C2=O)cc1", "inhibition": "8.79%"}
{"compound": "O=C1OC(Cc2ccccc2)C(c2ccccc2)C1=O", "note": "(centres undefined)", "inhibition": "-4.64%"}
{"compound": "COc1cc(-c2nc(S(=O)(=O)c3ccc(Cl)cc3)c(N(C)C)o2)cc(OC)c1OC", "inhibition": "-1.63%"}
{"compound": "Clc1ccccc1Nc1nc(NCc2cccs2)nc2ccsc12", "inhibition": "7.85%"}
{"compound": "COc1ccccc1CNC(=O)c1ccc(Cl)c(S(=O)(=O)N2CCCC2)c1", "inhibition": "-5.01%"}
{"compound": "S=C(Nc1ccccc1)Nc1ccc2ccccc2c1", "inhibition": "-3.01%"}
{"compound": "CCCCNC(=O)CSc1nc2ccc(NC(=O)CSc3nnc(N)s3)cc2s1", "inhibition": "-9.73%"}
{"compound": "Cn1nccc1C(=O)NC1CCCc2c1cnn2-c1ccc(F)cc1F", "note": "(centres undefined)", "inhibition": "31.6% (active)"}
{"compound": "COc1cccc(-n2cc3c(c2-c2ccccc2)c(=O)n(C)c(=O)n3C)c1", "inhibition": "36.7% (active)"}
{"compound": "COc1ccccc1S(=O)(=O)NCc1ccc(C(=O)N(C)Cc2ccc(F)cc2)cc1", "inhibition": "-14.8%"}
{"compound": "CC(=O)N1c2ccc(S(=O)(=O)N3CCC(C(=O)N4CCN(c5ccccc5)CC4)CC3)cc2CC1C", "note": "(centres undefined)", "inhibition": "10.8%"}
{"compound": "Fc1cccc2ncnc(OCc3ccccc3)c12", "inhibition": "-13.7%"}
{"compound": "O=C(Nc1nnc([C@H]2C[C@H](O)[C@@H](CO)O2)s1)c1cccc(Cl)c1", "inhibition": "-7.54%"}
{"compound": "COc1ccc(Cl)cc1NC(=O)CN(C)C(=O)c1cc2ccccc2cc1OC", "inhibition": "-2.48%"}
{"compound": "N=c1c2c3c(sc2ncn1CCCN1CCOCC1)CCCCC3", "inhibition": "1.24%"}
{"compound": "COC(=O)c1ccc(COC(=O)c2cnc(Cl)c(Cl)c2)cc1", "inhibition": "-11.6%"}
{"compound": "COc1ccc(C(C#N)=C2C=CC(=NO)c3ccccc32)cc1", "inhibition": "22%"}
{"compound": "CCCCC(=O)NNC(=S)NC(=O)C(c1ccccc1)c1ccccc1", "inhibition": "68.7% (active)"}
{"compound": "Cc1c(C)n(Cc2ccc(Cl)cc2)c2ccc(C(=O)NCCCN3CCOCC3)cc12", "inhibition": "12.4%"}
{"compound": "Cc1ccc(-c2ccnc3nc(Sc4ncc(C(F)(F)F)cc4Cl)nn23)cc1", "inhibition": "-1.4%"}
{"compound": "Cn1c(SCC(=O)N2CCCCC2)nc2c(c1=O)SCC2", "inhibition": "17.4%"}
{"compound": "CN(CC(=O)Nc1ccc(F)cc1)CC(=O)Nc1ccc(Cl)c(S(=O)(=O)N2CCOCC2)c1", "inhibition": "-20.8%"}
{"compound": "COc1ccc(CN(C)C(=O)c2cc(-c3ccc(C)cc3C)nc3ccccc23)c(OC)c1OC", "inhibition": "26.6% (active)"}
{"compound": "CCCCN1CC(N2CCN(Cc3cccc(C)c3)CC2)CS1(=O)=O", "note": "(centres undefined)", "inhibition": "8.04%"}
{"compound": "COC(=O)C1=C(C)NC(=O)/C1=C/c1ccc(CNS(=O)(=O)c2ccc(C)cc2)o1", "inhibition": "8.24%"}
{"compound": "COc1ccc(CC2(CO)CCN(Cc3cnn(C)c3)CC2)cc1", "inhibition": "1.8%"}
{"compound": "CN(CC(=O)NCCc1ccccc1)S(=O)(=O)c1cnc[nH]1", "inhibition": "-5.57%"}
{"compound": "Cc1ccc(N(C(=O)c2sc(C)nc2C)C(C(=O)NC(C)(C)C)c2ccncc2)cc1", "note": "(centres undefined)", "inhibition": "-4.9%"}
{"compound": "O=S(=O)(Cc1nnnn1-c1ccc(Br)cc1)c1ccc(F)cc1", "inhibition": "-2.5%"}
{"compound": "O=C(NCc1ccco1)/C(=C\\c1cccc([N+](=O)[O-])c1)NC(=O)c1ccco1", "inhibition": "-2.79%"}
{"compound": "CCOC(=O)N1CCN(S(=O)(=O)c2ccc(C(=O)Nc3ccc(F)cc3F)cc2)CC1", "inhibition": "5.69%"}
{"compound": "CC1(C)CC(N2CCN(C(c3ccccc3)c3ccccc3)CC2)=CC(=[N+]2CCCCC2)C1", "inhibition": "72.8% (active)"}
{"compound": "O=C(/C=C/[C@H]1O[C@@H](n2cnc3c(NC(=O)c4ccccc4)ncnc32)[C@H](O)[C@@H]1O)NCc1ccccc1", "inhibition": "-2.88%"}
{"compound": "COc1ccc(S(=O)(=O)Nc2cccnc2)c(Cl)c1Cl", "inhibition": "9.26%"}
{"compound": "COc1ccccc1C(CNC(=O)c1ccc(C)c(S(=O)(=O)N2CCCCC2)c1)N(C)C", "note": "(centres undefined)", "inhibition": "101% (active)"}
{"compound": "CC(=NNC(=O)c1ccc2nc[nH]c2c1)c1ccc(Br)cc1", "inhibition": "35.2% (active)"}
{"compound": "Cc1ccccc1CN1C(=O)c2ccccc2Sc2ccc(C(=O)NCCCN3CCOCC3)cc21", "inhibition": "-18.2%"}
{"compound": "CCC1C(=O)NCCN1C(=O)c1ccc2nc(Cc3ccc(OC)cc3)oc2c1", "note": "(centres undefined)", "inhibition": "-5.11%"}
{"compound": "COc1ccccc1NC(=O)COC(=O)c1ccccc1SCC(=O)N1CCCC1", "inhibition": "-4.49%"}
{"compound": "CC(=O)N1CCCc2cc(S(=O)(=O)N3CCCC(C(=O)N4CCN(c5cccc(Cl)c5)CC4)C3)ccc21", "note": "(centres undefined)", "inhibition": "57.1% (active)"}
{"compound": "O=C(OCC(=O)N1CCc2ccccc21)C1CCCN1S(=O)(=O)c1ccc(Cl)cc1", "note": "(centres undefined)", "inhibition": "-8.54%"}
{"compound": "CC(=O)Nc1ccc(CNc2nc(NCCN(C)C)nc3cc(-c4ccccc4)sc23)cc1", "inhibition": "-17.6%"}
{"compound": "COc1c(C)cc(C(O)c2ncc(-c3cccc(C(F)(F)F)c3)[nH]2)cc1C", "note": "(centres undefined)", "inhibition": "-5.01%"}
{"compound": "CC(=O)Nc1cc(-c2ccc(N3CCN(C)CC3)cc2)cn2c(-c3ccc(F)cc3)cnc12", "inhibition": "-18.1%"}
{"compound": "Cc1ccc(S(=O)(=O)c2nc(NCCCn3ccnc3)sc2Cl)cc1", "inhibition": "29.2% (active)"}
{"compound": "CC(C)Oc1cc(F)ccc1-c1cc(C(=O)Nc2ccc(F)cc2)[nH]n1", "inhibition": "5.41%"}
{"compound": "Cc1ccc(-c2cnc(C(O)c3cc(Cl)cc(Cl)c3)[nH]2)cc1", "note": "(centres undefined)", "inhibition": "10.3%"}
{"compound": "O=C(NC1CCCCC1)c1ccc2c(=O)n(CC3CCCO3)c(=O)[nH]c2c1", "note": "(centres undefined)", "inhibition": "-13.8%"}
{"compound": "Cc1onc(-c2ccccc2Cl)c1C(=O)OCc1nnc(-c2ccccc2)o1", "inhibition": "1.39%"}
{"compound": "COc1ccc(NC(=O)COC(=O)C2COc3ccccc3O2)cc1", "note": "(centres undefined)", "inhibition": "-2.48%"}
{"compound": "COc1ccc(-c2cc(C(=O)N(C)Cc3ccccc3)c3ccccc3n2)cc1", "inhibition": "41% (active)"}
{"compound": "Cc1ccc(Cl)c(OCC(=O)NN2CCN(C)CC2)c1", "inhibition": "-16.2%"}
{"compound": "COCCNc1nc(Nc2ccccc2Cl)c2sc(-c3ccccc3)cc2n1", "inhibition": "-5.82%"}
{"compound": "Cc1ccccc1CNC(=O)CCC(=O)N1Cc2ccccc2Oc2ncccc21", "inhibition": "-0.29%"}
{"compound": "COCCCNCCOCCOc1ccc(Cl)cc1Br", "inhibition": "-3.69%"}
{"compound": "CCOC1CS(=O)(=O)CC1OCC", "note": "(centres undefined)", "inhibition": "-4.01%"}
{"compound": "CCN1CCN(CCNC(=O)c2ccc(/C=C3/Sc4ccccc4N(Cc4cccc(C)c4)C3=O)cc2)CC1", "inhibition": "35.2% (active)"}
{"compound": "Nc1nnc(SCC(=O)Nc2ccc3nc(SCC(=O)Nc4ccccc4)sc3c2)s1", "inhibition": "30.3% (active)"}
{"compound": "CN1OC[C@@H]2CN(C(=O)c3cccc4ccccc34)[C@H](c3ccc(N4CCCCC4)cc3)C[C@@H]21", "inhibition": "19.7%"}
{"compound": "O=C(Nc1cccc2c1N(C(=O)c1ccco1)CCC2)c1ccco1", "inhibition": "-11.2%"}
